Fewer than 10 of roughly 2,800 compounds were called active. Calls follow the shape of the dose curve; as a rule, active = well fitted curve in the direction sought with a large enough effect; inconclusive = small, poorly fitted or top-dose-only effect, or another doubt; inactive = no such curve, though single readings can be large or run the other way. Only a sample is shown.
Target: Metallo-beta-lactamase type 2 (Klebsiella pneumoniae) (UniProt C7C422)
Assay: qHTS to identify inhibitors of the New Delhi Metallo-beta-lactamase (NDM): Meropenem screen against the machine-based learning selections.
Details: Purified NDM-1, meropenem hydrolysis, absorbance 300 nm; series mostly up to 38.4 µM
From the text: Assay Submitter (PI): James Inglese Ph.D., Patricia Dranchak Ph.D., Mahesh Aitha Ph.D. Assay Development and Screening Technology Laboratory (ADST) National Center for Advancing Translational Sciences (NCATS), Rockville, MD National Institute of Health (NIH), Bethesda, Maryland The metallo-beta-lactamases (MBL) are a main antibiotic resistance mechanism evolved by bacteria. There is an urgent clinical need for MBL inhibitors to mitigate this growing threat. To support a machine-based learning study, qHTS has been used to experimentally test inhibitors identified by prediction tools.
PROTOCOL TABLE (as described by Inglese et al., 2007) SEQUENCE No. (e.g., 1, 2, 3, etc.); […] (e.g., enzyme, Incubation, Reagent, etc.); VALUE; DESCRIPTION Primary Screen 1; NDM-1; 4 uL of 3 nM enzyme [2 nM final] in 50 mM HEPES (pH 7.0), 1 uM […], 0.01% Tween20; Use BioRaptr to dispense into two sets of Aurora black, clear bottom high base 1536-well plates 2; Compounds; 23 nL; Use Pin Tool (Wako) to transfer DMSO control and library compounds in DMSO 3; Incubate; >30 min 4a; Reagent; 2 uL of 50 uM nitrocefin [16.7 uM final] to one set of assay plates 4b; Reagent; 2 uL of 150 uM meropenem [50 uM final] to second set of assay plates 5a; Incubate; 15 min 5b; Incubate; 30 min 6a; Detector; Absorbance at 485 nm (bandwidth = 5 nm, 25 flashes/well) on Tecan Infinity 6b; Detector; Absorbance at 300 nm (bandwidth = 5 nm, 25 flashes/well) on Tecan Infinity NOTES (numbers refer to sequence above) 1; Column 1 of each plate received assay buffer without enzyme and columns 2-48 received enzyme for a final assay concentration of 2 nM. 2; Control plate contained DMSO in columns 1, 2, 3, and 4. 3; Compound interaction with enzyme. 4; Nitrocefin and meropenem substrates were prepared in the same assay buffer as step 1 for a final assay concentration of 16.7 uM and 50 uM, respectively, and added to all wells across respective sets of assay plates. 5; Default reader settings were applied for absorbance read at 485 nm (nitrocefin) or 300 nm (meropenem), bandwidth = 5 nm, 25 flashes/well. References: Inglese J, Shamu CE, Guy RK. 2007. Reporting data from high-throughput screening of small-molecule libraries. Nat Chem Biol. doi:10.1038/nchembio0807-438 Yasgar A, Shinn P, Jadhav A, Auld D, Michael S, Zheng W, Austin CP, Inglese J, Simeonov A. 2008. Compound Management for Quantitative High-Throughput Screening. J Lab Autom 13:79 - 89. doi:10.1016/j.jala.2007.12.004

Chain of Metallo-beta-lactamase type 2 (Klebsiella pneumoniae) (C7C422 whole entry, looked up): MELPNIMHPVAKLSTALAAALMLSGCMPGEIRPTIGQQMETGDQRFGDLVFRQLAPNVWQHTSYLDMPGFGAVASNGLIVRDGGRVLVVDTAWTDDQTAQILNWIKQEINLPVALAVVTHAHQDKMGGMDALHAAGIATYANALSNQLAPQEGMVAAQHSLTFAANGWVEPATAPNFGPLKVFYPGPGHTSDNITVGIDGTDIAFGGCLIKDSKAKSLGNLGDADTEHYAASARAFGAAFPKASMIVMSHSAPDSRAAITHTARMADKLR

outcome, inactive:
Cc1cc(-c2ccccc2)nc(CN2CC[C@@](O)(C3CCC3)[C@H](C)C2)n1
CCOCCN1C(=O)COC[C@@H]1[C@H](O)c1ccc(NC(=O)Cc2ccccc2)cc1
COCC(=O)N[C@H]1C[C@H]2C(=O)NC[C@@H](CCC(=O)N3CCN(c4ccccn4)CC3)N2C1
COc1ccc(OC)c(S(=O)(=O)N2CCCC(Cn3c(C)nc4cccnc43)C2)c1 (stereo not drawn)
O[C@@H]1C[C@@H](c2nc(-c3ccc4c(c3)OCO4)no2)N(Cc2cc3ccccc3o2)C1
CC1=C[C@@H](CNC(=O)COCC(=O)O)[C@H](C(C)C)C[C@H]1Cc1nc2ccc(C)cc2[nH]1
NCCn1cc(C(=O)NCCS(=O)(=O)N2CCCC2)nn1
C=CCN1CCN(C(=O)[C@@H]2Cc3c[nH]c4cccc(c34)[C@H](CC(C)C)N2)CC1
COc1ccc(-c2noc([C@@H]3C[C@H](NCc4ccc(N(C)C)cc4)CN3C)n2)cc1
COc1cc(F)cc(-c2cnc3[nH]cc(CC(=O)NCc4cccnc4)c3c2)c1
Oc1cccc(Nc2cnc3ccc(-c4ccc(F)cc4)nn23)c1
CCc1ccc(-c2nc(C3CC(=O)N(c4ccc(C)cc4)C3)no2)cc1 (stereo not drawn)
COc1ccc([C@@H](NC(=O)c2ccc3cccc(F)c3n2)C2CC(O)C2)cn1 (stereo partly drawn)
COc1ccc(Nc2cc3c(cn2)CN(CCc2ccccc2)CCN3)cc1
COc1ccc(-c2noc([C@@H]3Cc4nc[nH]c4CN3C(=O)Nc3ccc(C)cc3)n2)cc1
CCOC(=O)N1CCN(C(C(=O)O)c2ccc(OC)nc2OC)CC1 (stereo not drawn)
O=C(O)CCC(=O)N1Cc2[nH]cnc2C[C@H]1C(=O)NC1CCCCC1
CO[C@H]1[C@H](NC(=O)COc2ccccc2)c2ccccc2C12CCNCC2
COc1ccc(-c2cc(N3CCCC(NC(=O)c4cccn4C)C3)n[nH]2)cc1 (stereo not drawn)
CC1=C[C@@H](CNC(=O)c2cncnc2)[C@H](C(C)C)C[C@H]1CC(=O)N(C)Cc1ccccc1
CCOCC(=O)N1CCC(N2CC3CC(C2)[C@H]2CCCC(=O)N2C3)CC1 (stereo partly drawn)
NC(=O)c1cccc(-c2cc3c(cn2)CN(Cc2ccncc2)CCN3)c1
Cc1ccc(-c2noc([C@@H]3Cc4nc[nH]c4CN3Cc3ccccc3)n2)cc1
Cn1cc(-c2cnc(NC(=O)c3c[nH]c4ccccc34)c3c2CCO3)cn1
O=C(NCCc1ccc(Cl)cc1)c1nc(-c2cc(Cl)cc(Cl)c2)c2ccccn12
CCCNC(=O)N(C1CCOCC1)C1CCN(C(=O)Nc2c(F)cccc2F)CC1
O=C(Cc1c[nH]c2ncc(-c3ccsc3)cc12)NCc1cccnc1
Cc1ccccc1-c1cnc2n[nH]c(-c3ccccc3)c2n1
CC1(COc2cccnc2)COc2ccc(C(=O)Nc3ccc4[nH]ccc4c3)cc2N1 (stereo not drawn)
O=C(NCCc1cnc[nH]1)C1CCN(C2CCCCC2)CC1
Cc1ccccc1NC(=O)c1cnc2c(c1)N(Cc1ccccc1)CCC2
C=CCCC(CN1CCCOCC1)Oc1ccc(-c2ccccc2)nn1 (stereo not drawn)
COCCc1noc(CN(C)c2cc(C(C)C)nc3ccnn23)n1
CCC(=O)N1CCC(Cc2nc(-c3ccccc3)n[nH]2)CC1
Cc1cc(C(=O)N[C@H](C)c2c(-c3ccc(Cl)cc3)noc2C(=O)O)c(C)o1
CC(=O)Nc1ccc(CN2CCC(N3CCCCCC3=O)CC2)cc1
CC[C@H]1CN(C(=O)C(C)(C)C)CC[C@H]1CC(=O)NCCSC
O=c1[nH]c(-c2ccc(F)cc2)nc2c1CCN(S(=O)(=O)c1cccs1)C2
O=C(O)c1cncc(N2CCC3(CC2)CNC(C(=O)O)C3)n1 (stereo not drawn)
COc1cccc(CN2CCOC[C@H](Oc3cccnc3)C2)c1
O=C(O)[C@H]1C[C@@H](C(=O)NCc2ccccn2)CN(CC2CC2)C1
O=C(CN1C(=O)NC(c2ccccc2Cl)C2=C1COC2=O)Nc1ccc(F)c(Cl)c1 (stereo not drawn)
COc1ccc(CN2CCNc3cnc(Nc4ccccc4)cc3C2)cn1
Cc1noc([C@@H](C)NC(=O)Nc2cccnc2)c1C(=O)O
O=C(CCn1nnc(-c2ccccc2)n1)N1CCCC2(CCNCC2)CC1
CC(C)CCNC1(Cc2cc(CN3CCOCC3)on2)COC1
Cc1noc([C@@H]2CNC[C@H]2CO)n1
O=C(NCc1cccnc1)[C@@H]1C[C@@H](c2ccc(F)cc2)N(Cc2ccccc2)C1
CC1=C[C@@H](CC#N)[C@H](C(C)C)C[C@H]1CC(=O)NC1CC1
c1cncc(Nc2cc3c(cn2)CN(Cc2ccc4[nH]ccc4c2)CCN3)c1
COc1ccc(-c2cc(-c3cccc(C(N)=O)c3)cn3cncc23)cc1
NC(=O)Cc1c[nH]c2ncc(-c3ccc(F)cc3)cc12
O=c1c2nc(NCc3ccccc3)ccc2ncn1Cc1ccccn1
CCCS(=O)(=O)N1CCC(Oc2nccnc2N2CCOCC2)C1 (stereo not drawn)
CCCCCC(=O)Nc1nc2c(s1)C[C@@H]1[C@](C)(CO)[C@H](O)CC[C@@]1(C)[C@@H]2CC(=O)NCc1ccccc1
CC[C@H]1CN(S(=O)(=O)c2c(C)noc2C)CC[C@H]1CC(=O)NCc1ccco1
CC(C)c1noc([C@@H]2C[C@H](NC(=O)Nc3ccc(F)cc3)CN2C)n1
COCCNC(=O)C[C@@H]1C[C@H]2O[C@H](CNC3CCCCC3)[C@@H](O)[C@H]2O1
O=C(CSc1ccncc1)N1CCN2C(=O)N(Cc3ccccc3)C(=O)[C@H]2C1
OC[C@H]1C[C@@H](NCc2cccc3c2OCO3)[C@H](O)[C@@H]1O
c1ccc(-c2cnc(Nc3ccncc3)c3c2CCO3)cc1
CCC[S+](=O)([O-])N1CCN(C(=O)N2CC3CC(C2)[C@H]2CCCC(=O)N2C3)CC1 (stereo partly drawn)
O=C(O)c1cc(-c2cccc(CO)c2)cc(S(=O)(=O)N2CCOCC2)c1
COc1ccc(C2Cn3nnc(C(=O)N4CCN(C(=O)c5cc(F)ccc5Cl)CC4)c3CO2)cc1 (stereo not drawn)
Cc1ccccc1Nc1cnc2ccc(-c3cccc(CO)c3)nn12
COc1ccccc1C(O)c1nc(Nc2ccncc2)n[nH]1 (stereo not drawn)
OC[C@]12CCCN[C@@H]1CCN(Cc1cccc(-c3ccccn3)c1)C2
COC(=O)c1ccc2c(c1)nc1n2[C@@H](CNC(=O)NC2CCCCC2)COC1
COc1cccc(CN[C@@H]2CCC[C@@H](C(=O)NC3CCOCC3)CC(=O)N(C)C2)c1
COCCNC(=O)[C@H]1CCC[C@H]1NC(=O)c1ccc(OC)cc1
CCS(=O)(=O)N1CCC(Cc2nc(-c3cccnc3)n[nH]2)C1 (stereo not drawn)
C=CCc1cc(C2CC(=O)Nc3[nH]ncc32)cc(OCC)c1OC (stereo not drawn)
O=C1CC(c2ccccc2)N(C(=O)C2CC2)CCCN(C(=O)NCc2ccccc2)CCN1 (stereo not drawn)
O=C(NC[C@H]1OC[C@@H](NCc2cnc[nH]2)[C@@H]1O)C1CCCC1
COc1cccc(-c2cnc3[nH]cc(CC(=O)NCc4cccnc4)c3c2)c1
Cn1ccc(NC(=O)c2cnc3c(c2)N([S+](=O)([O-])c2cccnc2)CCC3)n1
CCOc1cc(=O)n2c(c1C(=O)N1CCN(c3ccc(F)cc3)CC1)CCCC2
CC1=C[C@@H](CNC(=O)Cc2ccccc2)[C@H](C(C)C)C[C@H]1Cc1nc2ccncc2[nH]1
Oc1ccccc1CN1CCNc2cnc(-c3ccccc3)cc2C1
CN1C(=O)[C@@H]2C[C@@H](O)CN2C2(CN(CC3CCCCC3)C2)C1=O
O=C(O)c1cccc(CN2CCN(c3ccc4nccn4n3)CC2)n1
CCn1ccc(C(=O)N2CC(c3nnc(-c4ccc(C)cc4)o3)C3(CCOCC3)C2)n1 (stereo not drawn)
O=C(Nc1ccsc1)N[C@H]1C[C@H]2C(=O)NC[C@@H](CCC(=O)N3CCCCC3)N2C1
O=C(Cc1ccccc1F)N1CCC(Oc2ncccc2C(=O)N2CCCCC2)C1 (stereo not drawn)
CC1=C[C@@H](CNCc2ccncc2)[C@H](C(C)C)C[C@H]1Cc1nnc(-c2ccc(C)cc2)o1
Cc1ccccc1-c1[nH]nc2ncc(-c3ccccc3O)nc12
CN1CCCC2(CCN(S(=O)(=O)c3ccc(F)c(F)c3F)C2)C1=O (stereo not drawn)
CN1CCC(N2CCC[C@H]2C(=O)NCc2cc3n(n2)CCCNC3)CC1
O=C(O)C1(Oc2ccc3ccccc3c2)CCN(Cc2ccsc2)CC1
COc1cccc(CN2CCCC3(CCN(C(=O)c4ccc(OC)nc4OC)C3)C2)c1 (stereo not drawn)
COc1ccc(-c2noc([C@@H]3C[C@@H](O)CN3Cc3ncc[nH]3)n2)cc1
CC(C)(O)CCc1cccc(C(=O)NCCNc2cccnc2)c1
COc1cccc(S(=O)(=O)N2C[C@@H](C)[C@](O)(C3CCC3)C2)c1
O=C(O)[C@@H]1CN(C(=O)c2ccc(=O)[nH]c2)C[C@H]1c1ccc2c(c1)OCO2
COC[C@H]1CCCN1Cc1nc(C2(O)CCN(Cc3ccccc3O)CC2)cs1
O=C(NCc1ccccc1)N1CCCCC1c1nc(-c2cnccn2)n[nH]1 (stereo not drawn)
CN1CC2(CCN(C(=O)c3ccccc3-c3nn[nH]n3)CC2)CC1C(=O)O (stereo not drawn)
Nc1ccsc1C(=O)N[C@H](Cc1ccncc1)C1CC(O)C1 (stereo partly drawn)
O=C(NC[C@H]1O[C@@H](CC(=O)N2CCOCC2)[C@H](O)[C@@H]1O)Nc1ccc(F)cc1F
CCn1nc(C)cc1C(=O)N1CCOC[C@H](Oc2cccnc2)C1
O=c1n(-c2ccc([N+](=O)[O-])cc2)nc2n1CCN(Cc1cccc3ccccc13)C2
Cn1cccc1C(=O)N1CC[C@H](NC(=O)NC2CCCCC2)[C@H]1C(=O)N1CCC[C@@H]1C(N)=O
N#Cc1ccc(C(=O)N2C[C@@H]3C[C@H](C2)c2c(/C=C/c4ccc(Cl)cc4)ccc(=O)n2C3)cc1
NC(=O)C1(N2CCCCC2)CCN(Cc2cc3n(n2)CCNC3)CC1
CC(C)(CO)CNC(=O)c1cnc2c(c1)N([S+](=O)([O-])c1cccnc1)CCC2
Cc1nn(C)c2ncc(C(=O)O)c(NC3CC(c4cc(=O)[nH]cn4)C3)c12 (stereo not drawn)
Oc1cccc(CN2CCCC23CCN(c2ccc(C(F)(F)F)cn2)CC3)c1
O=C(O)CCC(=O)N[C@H]1CCN2C(=O)c3cc(-c4ccc(Cl)cc4)ccc3NC(=O)[C@H]12
